Where “and” joins values, the source holds several entries; their conditions need not be identical. Identical values can stand only once. Records with an inconclusive call do not appear. Calls of active or inactive are those of the source. Unless noted, the call rests on the fitted dose curve; in most records, active means well fitted curve in the direction sought with a large enough effect; inconclusive means small, poorly fitted or top-dose-only effect, or another doubt; inactive means no such curve, though single readings can be large; an effect the other way counts as inactive or inconclusive.
Columns and labels:
[1] = system: Zika virus NS2B-NS3 protease (unlinked complex); assay: Primary screen GU Rhodamine qHTS for Zika virus inhibitors: Unlinked NS2B-NS3 protease assay (AID 1347159); details: Recombinant ZIKV NS2B-NS3 protease, Rhodamine110 substrate fluorescence; series mostly up to 107 µM; further: on the % scale 0 is the no-effect control and ±100 the full control effect; nearly all actives have a fitted effect of over 60% in size
How it was run: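 A qHTS format was used, with compound concentrations ranging up to 114 microM. Each compound was preincubated with 25 nM NS2B-NS3 protease, and the substrate was then added at 1.5 microM. Curves were fitted with a 4-parameter Hill model.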

[2] = system: Zika virus NS2B-NS3 protease (linked construct); assay: Primary screen NINDS Rhodamine qHTS for Zika virus inhibitors (AID 1347160); details: purified NS2B-NS3 protease, Rhodamine110 substrate fluorescence; series mostly up to 57.1 µM; further: nearly all actives have a fitted effect of over 55% in size
How it was run: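 Kinetic fluorescence (Ex 480 nm, Em 540 nm) over 15 min with 1.5 microM Rhodamine110 peptide and 25 nM linked protease.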

[3] = molecular target: Calcium and integrin-binding protein 1 (Homo sapiens) (UniProt Q99828); assay: Primary qHTS for Identification of Calcium Integrin Binding Protein 1 (CIB1) Competitor (AID 1508620); details: CIB1-GST / FITC-alphaIIb peptide fluorescence polarization; series mostly up to 114 µM;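 further: GST tagged CIB1 binding a fluorescein labelled alphaIIb integrin peptide tracer; top concentration of the series differs between compounds; on the % scale 0 is the no-effect control and ±100 the full control effect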
Sequence of Calcium and integrin-binding protein 1 (Homo sapiens) (Q99828 whole entry, looked up): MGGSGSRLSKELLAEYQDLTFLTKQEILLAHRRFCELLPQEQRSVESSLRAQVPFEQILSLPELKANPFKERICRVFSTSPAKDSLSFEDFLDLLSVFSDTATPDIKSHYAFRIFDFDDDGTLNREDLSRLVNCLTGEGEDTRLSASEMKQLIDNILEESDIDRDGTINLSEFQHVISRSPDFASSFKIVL
How it was run: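 Fluorescence polarization competition: GST-tagged CIB1 (1 uM final) preincubated with compound 15 min at room temperature, then FITC-labelled alphaIIb peptide (100 nM final) added. After 15 min at room temperature, polarization read at Ex 480/Em 540.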

[4] = Primary qHTS for inhibitors of nuclear receptor binding SET domain protein 2 (NSD2) in an isogenic RCH-ACV NSD2 p.E1099K mutant (9B) (AID 1645876); details: RCH-ACV NSD2 E1099K (9B) viability, CellTiter-Glo, 72 h; series mostly up to 44.9 µM; further: nearly all actives have a fitted effect of over 70% in size; further: potency means the concentration at half of the fitted maximal effect
[5] = molecular target: Glutathione peroxidase 1 (Homo sapiens) (UniProt P07203); assay: Primary qHTS Assay for Inhibitors of Recombinant Selenoprotein Glutathione Peroxidase 1 (GPX1) (AID 1845191); details: recombinant GPX1, GR-coupled NADPH fluorescence, 15 min; series mostly up to 48.8 µM; further: nearly all actives have a fitted effect of over 65% in size
Sequence of Glutathione peroxidase 1 (Homo sapiens) (P07203 whole entry, looked up): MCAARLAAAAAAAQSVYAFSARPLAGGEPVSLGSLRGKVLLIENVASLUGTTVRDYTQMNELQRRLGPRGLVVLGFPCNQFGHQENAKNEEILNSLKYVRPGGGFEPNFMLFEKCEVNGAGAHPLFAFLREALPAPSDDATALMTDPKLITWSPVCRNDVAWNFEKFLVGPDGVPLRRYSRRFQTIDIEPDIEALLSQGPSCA
How it was run: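 GR-coupled assay: compounds preincubated 30 min at room temperature with GPX1, then reaction started with CHP; final 10 nM GPX1, 1 mM GSH, 0.5 mM CHP, 0.5 mM NADPH, 100 nM GR, 0.01% BSA, pH 7.5 Tris buffer. NADPH fluorescence (340/450 nm) read at 0 and 15 min.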

[6] = molecular target: Phospholipid hydroperoxide glutathione peroxidase GPX4 (Homo sapiens) (UniProt P36969); assay: Primary qHTS Assay for Inhibitors of Recombinant Selenoprotein Glutathione Peroxidase 4 (GPX4) (AID 1845192); details: recombinant GPX4, GR-coupled NADPH fluorescence, 15 min; series mostly up to 50 µM; further: nearly all actives have a fitted effect of over 65% in size
Sequence of Phospholipid hydroperoxide glutathione peroxidase GPX4 (Homo sapiens) (P36969 whole entry, looked up): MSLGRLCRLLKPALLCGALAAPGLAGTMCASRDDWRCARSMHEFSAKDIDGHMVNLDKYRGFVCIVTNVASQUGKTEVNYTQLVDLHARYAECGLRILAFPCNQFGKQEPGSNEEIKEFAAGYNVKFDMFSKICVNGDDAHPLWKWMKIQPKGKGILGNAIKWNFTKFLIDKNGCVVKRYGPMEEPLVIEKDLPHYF
How it was run: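 GR-coupled assay: recombinant GPX4 preincubated 30 min with compound at room temperature; final 200 nM GPX4, 1 mM GSH, 0.5 mM cumene hydroperoxide, 0.5 mM NADPH, 100 nM GR, 0.01% BSA, pH 7.5 Tris. NADPH fluorescence (340/450 nm) read at 0 and 15 min.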

[7] = molecular target: Luciferin 4-monooxygenase (Photinus pyralis) (UniProt P08659); assay: Primary firefly luciferase (FLuc) qHTS assay for identification of artifact compounds. (AID 1845220); details: purified firefly luciferase, luminescence, 5 min; series mostly up to 54.1 µM; further: nearly all actives have a fitted effect of over 60% in size
How it was run: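 Enzymatic FLuc inhibition assay: compounds pre-exposed to luciferin/ATP (10 uM each) for 15 min, then purified P. pyralis enzyme at 10 nM added. Read-out: luminescence at 5 min.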

[8] = system: Nanoluciferase (engineered Oplophorus gracilirostris luciferase); assay: Primary Nanoluciferase (NLuc) qHTS assay for identification of artifact compounds. (AID 1845222); details: NLuc-conditioned medium, Nano-Glo luminescence, 5 min; series mostly up to 54.1 µM;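 further: NLuc secreted into diluted conditioned medium of S16 cells; 0% = DMSO and -100% = no enzyme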
How it was run: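 S16 cell supernatant NLuc, 1:55; cpds qHTS; 15 min RT dark; Nano-Glo substrate 1:100, 5 min; luminescence; Hill fit of % inhibition.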

[9] = system: C33A; assay: Primary qHTS to identify gynecologic anti-cancer compounds using libraries of approved drugs and bioactive compounds (AID 1345084); details: Gynecologic cancer cell panel viability, ATPlite luminescence, 48 h; series mostly up to 57.5 µM; further: nearly all actives have a fitted effect of over 55% in size; further: potency means the concentration at half of the fitted maximal effect
How it was run: (§1)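 Five-concentration response, 48 h; readout is ATP-driven luciferase luminescence.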

[10] = system: CASKI; assay: as above; details: Gynecologic cancer cell panel viability, ATPlite luminescence, 48 h; series mostly up to 57.5 µM
How it was run: as §1

[11] = system: Es-2; assay: as above; details: Gynecologic cancer cell panel viability, ATPlite luminescence, 48 h; series mostly up to 57.5 µM
How it was run: as §1

[12] = system: HeLa; assay: as above; details: Gynecologic cancer cell panel viability, ATPlite luminescence, 48 h; series mostly up to 57.5 µM
How it was run: as §1

[13] = system: Hek293T; assay: as above; details: Gynecologic cancer cell panel viability, ATPlite luminescence, 48 h, control line for the selectivity index; series mostly up to 57.5 µM
How it was run: as §1

[14] = system: JEG-3; assay: as above; details: Gynecologic cancer cell panel viability, ATPlite luminescence, 48 h; series mostly up to 57.5 µM
How it was run: as §1

[15] = system: OV90; assay: as above; details: Gynecologic cancer cell panel viability, ATPlite luminescence, 48 h; series mostly up to 57.5 µM
How it was run: as §1

[16] = system: Tov-21-G; assay: as above; details: Gynecologic cancer cell panel viability, ATPlite luminescence, 48 h; series mostly up to 57.5 µM
How it was run: as §1

[17] = system: Tov112D; assay: as above; details: Gynecologic cancer cell panel viability, ATPlite luminescence, 48 h; series mostly up to 57.5 µM
How it was run: as §1

[18] = Primary qHTS for inhibitors of nuclear receptor binding SET domain protein 2 (NSD2) in an RCH-ACV wild type WT cells (2C) (AID 1645877); details: RCH-ACV (leukaemia line) NSD2 WT (2C) viability, CellTiter-Glo, 72 h; series mostly up to 44.9 µM; further: nearly all actives have a fitted effect of over 70% in size; further: potency means the concentration at half of the fitted maximal effect
[19] = qHTS drug screen for cell cycle checkpoint inhibitors in PARPi-resistant BRCA-mutant ovarian cancer cell lines. (AID 1963452; calls by dose curve); details: PEO1/OlaR viability, CellTiter-Glo luminescence, 96 h, stronger effect = lower value
How it was run: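 PEO1, PEO4 and PEO1/OlaR ovarian cancer cells, 600 per well, exposed 96 h at 37C to a dilution series. Viability read by CellTiter-Glo luminescence, normalized to DMSO and empty wells; activity summarized as Z-AUC.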

[20] = system: HaCat; assay: Cytotoxic Profiling of Annotated Libraries Using Quantitative High-Throughput Screening (AID 1296008); details: Five cell lines viability, CellTiter-Glo ATP luminescence, 48-72 h; max response: stronger effect = lower value; further: on the % scale 0 is the no-effect control and ±100 the full control effect; nearly all actives have a fitted effect of over 60% in size
How it was run: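 Cells exposed to compounds for 48 or 72 hr at 37 degrees Celsius. Viability read as ATP-coupled luminescence with CellTiter-Glo after 10 min at room temperature.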

[21] = measured here: PEO1 parental Z-AUC

CO[C@@H]1[C@@H](O[C@H]2O[C@@H](C)[C@H](O[C@@H]3C[C@](C)(O)[C@H](O)[C@@H](C)O3)[C@@H](N(C)C)[C@@H]2O)[C@@H](CC=O)C[C@@H](C)[C@@H](O[C@H]2CC[C@H](N(C)C)[C@H](C)O2)/C=C/C=C/C[C@@H](C)OC(=O)C[C@H]1O
inactive: Potency [1] | Potency [2] | outcome [3] | Potency [4] | Potency [5] | Potency [6] | Potency [7] | Potency [8] | Potency [9] | Potency [10] | Potency [11] | Potency [12] | Potency [13] | Potency [14] | Potency [15] | Potency [16] | Potency [17]

CS(=O)(=O)c1ccc(-c2cn3ccccc3n2)cc1
active: Potency [9] 10 µM | Potency [10] 6.31 µM | Potency [12] 12.6 µM | Potency [13] 17.8 µM | Potency [14] 7.08 µM | Potency [15] 7.94 µM | Potency [16] 8.91 µM | Potency [17] 7.94 µM

COc1cc(N2CCN(C(C)=O)CC2)ccc1Nc1ncc(Cl)c(Nc2ccc(N3CCN(C(C)=O)CC3)cc2OC)n1
active: Potency [4] 8.17 µM and 16.6 µM | Potency [18] 6.49 µM and 13.2 µM
0.132: Z-AUC ([19]; measured here: PEO4 Z-AUC)
0.393: Z-AUC [19, 21]
inactive: Potency [1] | Potency [2] | outcome [3] | Potency [5] | Potency [6] | Potency [7] | Potency [8] | Z-AUC [19] 0.859 | Potency [9] | Potency [11] | Potency [14]

CC1(C)SC2C(NC(=O)[C@H](C(=O)O)c3ccsc3)C(=O)N2C1C(=O)O (some centres not stated)
inactive: Potency [1] | Potency [2] | outcome [3] | Potency [4] | Potency [18] | Potency [6] | Potency [7] | Potency [8] | Potency [9] | Potency [10] | Potency [11] | Potency [12] | Potency [13] | Potency [14] | Potency [15] | Potency [16] | Potency [17]

CN[C@@H]1[C@@H](O)[C@@H](O[C@@H]2[C@@H](O)[C@H](O[C@H]3O[C@@H]([C@@H](C)NC)CC[C@H]3N)[C@@H](N)C[C@H]2N)OC[C@]1(C)O
inactive: Potency [1] | Potency [2] | Potency [4] | Potency [18] | Potency [6] | Potency [7] | Potency [8] | Potency [9] | Potency [10] | Potency [11] | Potency [12] | Potency [13] | Potency [14] | Potency [15] | Potency [16] | Potency [17]

CCCCc1nc(Cl)c(CO)n1Cc1ccc(-c2ccccc2-c2nnn[nH]2)cc1
inactive: Potency [2] | outcome [3] | Potency [4] | Potency [18] | Potency [6] | Potency [7] | Potency [9] | Potency [10] | Potency [11] | Potency [12] | Potency [13] | Potency [14] | Potency [15] | Potency [16] | Potency [17]

CCNC(=O)[C@@H]1CCCN1C(=O)[C@H](CCCN=C(N)N)NC(=O)[C@H](CC(C)C)NC(=O)[C@@H](CC(C)C)NC(=O)[C@H](Cc1ccc(O)cc1)NC(=O)[C@H](CO)NC(=O)[C@H](Cc1c[nH]c2ccccc12)NC(=O)[C@H](Cc1cnc[nH]1)NC(=O)[C@@H]1CCC(=O)N1
inactive: Potency [1] | Potency [2] | outcome [3] | Potency [4] | Potency [18] | Potency [6] | Potency [7] | Potency [8] | Potency [9] | Potency [10] | Potency [11] | Potency [12] | Potency [13] | Potency [14] | Potency [15] | Potency [16] | Potency [17]

Cc1cc(CS(=O)(=O)c2ccccc2)cc(OCc2ccc(CN3CCC[C@@H]3CO)cc2)c1
0.0408: Z-AUC ([19]; measured here: PEO4 Z-AUC)
active: Potency [4] 12.9 µM and 16.6 µM | Potency [18] 18.3 µM and 14.8 µM | Potency [15] 25.1 µM
inactive: Potency [2] | outcome [3] | Potency [5] | Potency [6] | Potency [7] | Potency [8] | Z-AUC [19] 0.153 | Potency [10] | Potency [11] | Potency [12]
0.253: Z-AUC [19, 21]

C=C1C(=O)O[C@@H]2CC(C)=C([C@@H](C)CCCO)[C@@H](OC(=O)C(C)C)[C@H]12
inactive: Potency [2] | outcome [3] | Potency [5] | Potency [6] | Potency [7] | Potency [8] | Potency [9] | Potency [11] | Potency [12] | Potency [14] | Potency [15]
active: Potency [4] 14.2 µM | Potency [18] 14.2 µM

COc1ccc(CNC(=O)Nc2ncc([N+](=O)[O-])s2)cc1
active: Potency [4] 18.6 µM
inactive: Potency [2] | outcome [3] | Potency [5] | Potency [6] | Potency [8] | Z-AUC [19] -1.06 | max response [20] 3.95% | Potency [10] | Potency [14] | Potency [16] | Potency [17]
-0.518: Z-AUC ([19]; measured here: PEO4 Z-AUC)
-0.517: Z-AUC [19, 21]

Reference: PubChem BioAssay (NCATS)
